High-throughput results (PubChem)
Compounds with a hit are over-represented: about 3.9% of the library has one in this group of screens.
USP2a block = inhibitors of human ubiquitin-specific protease USP2a. O75604. USP2 core, Ub-CHOP2 coupled fluorogenic reporter, 485/531. Potency, µM (series often up to 38.3 µM), without a hit: top-dose activity change, negative = inhibition, most hits filed as inhibitors. hit rate 0.01% among 330,000;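 also: potency is read from the fitted curve at half-maximal effect; plate controls were DMSO wells for no effect and full inhibition by NEM control for full effect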
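Deubiquitinase activity read as fluorescence (485/531 nm) after Ub-CHOP2 cleavage activates the enterokinase reporter on its substrate; USP2 core 10nM, Ub-CHOP2 and substrate 25nM each, 30min compound preincubation then 60min RT; data normalized to NEM, curves fitted.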
D1 agonist = activates the human D1 dopamine receptor; P21728; HEK293 T-REx D1 cells, calcium flux, agonist mode; activation, % at 2 µM; hit rate 1% among 360,000; AID 504660; in the data active = activation above about 30%; also: 0% is about no effect
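Tetracycline-induced HEK293 TREx D1 cells, force-coupled to calcium signalling, were dye-loaded with a no-wash calcium kit. Compound was pin-added after a 10 s baseline. Fluorescence was read kinetically at 1 cycle/s for 180 s, with calcium rises flagged as agonism.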
GALK inh = galactokinase (human) inhibition | Purified GALK, Kinase-Glo residual ATP luminescence | Potency, µM (highest dose often 57.5 µM), without a hit: at the highest dose activity change, negative = inhibition, most hits filed as inhibitors | hit rate 0.007% among 270,000 | AID 1868; also: potency is read from the fitted curve at half-maximal effect; % is scaled to controls: 0 for no effect and ±100 for the full control effect
Target sequence (P51570 whole entry, looked up): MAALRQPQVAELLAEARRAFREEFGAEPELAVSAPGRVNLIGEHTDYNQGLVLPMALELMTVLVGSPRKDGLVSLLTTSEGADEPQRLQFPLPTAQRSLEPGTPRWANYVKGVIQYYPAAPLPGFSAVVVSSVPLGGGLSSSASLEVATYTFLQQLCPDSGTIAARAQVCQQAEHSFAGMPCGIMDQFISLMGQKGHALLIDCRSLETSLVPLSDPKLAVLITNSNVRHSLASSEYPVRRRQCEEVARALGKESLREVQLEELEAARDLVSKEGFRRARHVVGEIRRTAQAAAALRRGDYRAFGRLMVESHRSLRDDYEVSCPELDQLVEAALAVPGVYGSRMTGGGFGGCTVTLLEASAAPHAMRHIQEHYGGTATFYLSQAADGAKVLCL
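5 nM enzyme, 35 uM ATP, 100 uM galactose, 20 mM HEPES pH8.0, 5 mM MgCl2; 1 h RT; residual ATP by Kinase-Glo Plus luminescence, qHTS format.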
Eya2 inh = inhibitors of human Eya2 phosphatase activity | O00167 | recombinant Eya2, OMFP fluorescence dephosphorylation (OMFP is methylfluorescein phosphate) | Potency, µM (series often up to 76.9 µM), for inactives: at the highest dose activity, negative = inhibition, actives largely listed as inhibitors | hit rate 0.006% among 330,000 | AID 488837; also: potency is read from the fitted curve at half-maximal effect; % is scaled to controls: 0 for no effect and ±100 for the full control effect
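Eya2 protein (added as 0.2 uM solution) was preincubated with compound for 10 min at ambient temperature in 50 mM HEPES pH 7.5, 50 mM NaCl, 5 uM MgCl2, 0.05% BSA, 1 mM DTT. OMFP (added at 50 uM) then reacted 10 min; fluorescence read at 485/525 nm.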
D1 antagonist = blocks dopamine activation of the human D1 receptor | P21728 | HEK293 TREx D1 cells, calcium flux, dopamine EC80; stronger effect = lower value | activity change, negative = inhibition, % at 10 µM | hit rate 3.2% among 360,000; in the data active = activity change below about -30%; also: % is scaled to controls: 0 for no effect and ±100 for the full control effect
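Kinetic fluorescence of a calcium dye serves as the read-out. D1-expressing Hek293 Trex cells, induced overnight at 30 C, are exposed to compound for 180 s before an EC80 dopamine addition, then read 180 s further.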
D1 potentiator = potentiators of human D1 dopamine receptor; HEK293 TREx D1 cells, calcium flux, dopamine EC20 potentiation; potentiation, % at 10 µM; hit rate 0.036% among 360,000; AID 504651; in the data active = potentiation above about 30%; also: 0% is about no effect
Starred values were filed as active, the others as inactive; ? = inconclusive; nt = no result given; ! = not confirmed by another sample; [ ] = dose if it differs, or a comment. Unless noted, calls follow the shape of the dose curve; as a rule, active = well fitted inhibition curve with a large enough effect; inconclusive = small, poorly fitted or top-dose-only effect, or effect the other way; inactive = flat fitted curve, though single readings scatter.

SMILES	USP2a block	D1 agonist	GALK inh	Eya2 inh	D1 antagonist	D1 potentiator
CCc1ccc(NC(=O)C(CC)c2ccccc2)cc1 (configuration not stated)	-3.2%	41.4*	-0.5%	2.2%	3.0	13.8
Cc1cc(C(=O)OCC(=O)NCCC(C)C)c2ccccc2n1	-0.7%	9.8	-1.9%	-14.3%	-47.0*	-3.8
O=C(Nc1ccc(F)c(F)c1)C1CCCN(S(=O)(=O)c2cccc3nonc23)C1 (configuration not stated)	1.1%	33.2*!	-2.0%	8.6%	-13.0	-9.3
Cc1ccc(C)c(S(=O)(=O)c2cn(Cc3ccccc3)c3cc(F)c(F)cc3c2=O)c1	nt	4.5	nt	nt	28.8	4.5
O=[S+]([O-])(c1ccc2c(c1)OCCO2)N1CCN([S+](=O)([O-])c2ccc(F)cc2Br)CC1	nt	6.8	nt	nt	-8.0	-1.8
Cc1ccc(CNCC2CCCO2)o1 (configuration not stated)	3.7%	3.1	-1.4%	10.9%	16.8	0.2
Cn1c(N/N=C/c2cccs2)cc(=O)n(C)c1=O	5.8%	4.3	2.0%	38.1%	-0.3	0.0
CCC1CCCCN1S(=O)(=O)c1ccc(C(=O)Nc2sc3c(c2C(=O)NC)CCC3)cc1 (configuration not stated)	nt	2.0	nt	nt	-2.4	-1.4
CCc1ccc(NC(=O)CC2C(=O)N(c3ccccc3)C(=O)N2C(C)C)cc1 (configuration not stated)	nt	0.3	nt	nt	-1.2	-1.3
CC1CCN(S(=O)(=O)c2ccc(C(=O)N3CCOCC3)cc2)CC1	-0.7%	-0.1	5.1%	-1.8%	-35.3*	-6.2
O=C(Cn1c(SCC(=O)Nc2ccc(F)cc2)nc2ccccc21)NCc1ccc(F)cc1	nt	4.4	nt	nt	1.0	-0.3
CCN1C(=O)C(CC(=O)Nc2ccc(OC)cc2)N(CCc2ccc(OC)cc2)C1=S (configuration not stated)	-11.5%	21.3	11.2%	?	-33.0*	-6.0
COc1ccccc1NC1=C(C)C(=O)CC1	3.0%	-2.5	-4.3%	-3.2%	1.5	0.2
O=C(NNC(=O)c1ccc(NC(=O)c2ccccc2)cc1)c1ccccc1	13.0%	59.2*	-3.8%	3.3%	8.1	-5.0
O=C(CCCc1ccccc1)Nc1ccnn1C1CCN(Cc2ccc(Cl)cc2)CC1	0.9%	27.5	7.1%	-3.1%	-29.9	-1.9
O=C(Nc1ccc(NC(=O)c2cccs2)cc1)c1ccco1	2.4%	1.5	-2.2%	-3.3%	2.3	2.4
Cc1noc(-c2ccc(C(F)(F)F)cc2)c1NC(=O)Nc1ccc(Cl)cc1	-1.9%	24.8	nt	8.6%	-41.8*	-13.2
CC(=O)N1c2ccc(S(=O)(=O)NCCC(=O)NC3CCCC(C)C3C)cc2CC1C (configuration not stated)	1.0%	14.4	-4.0%	-10.4%	-39.0*	-5.5
O=S(=O)(NCCS(=O)(=O)N1CCN(c2cccc(Cl)c2)CC1)c1ccc(F)cc1	nt	8.6	nt	nt	4.3	-2.2
Cc1cc(/C=C2\SC(=S)N(Cc3ccco3)C2=O)c(C)n1-c1ccccc1	-1.0%	30.7*	2.9%	1.2%	-20.0	-1.4
CN(C)CCCN(Cc1ccccc1)C(=S)Nc1ccc(F)c(Cl)c1	10.9%	35.2*	-1.6%	12.1%	-34.2*	-1.0
Fc1ccc(CCNC(=S)Nc2ccc(F)c(Cl)c2)cc1	-2.2%	12.5	3.9%	-5.0%	-31.7*	-1.7
CCn1c(=O)c2cc(C(=O)Nc3cc(C)c(Cl)cc3OC)sc2c2ccccc21	nt	2.9	nt	nt	8.9	0.7
C=CCc1cccc2cc(-c3nc4ccc(C)cc4[nH]3)c(=O)oc12	nt	65.7*	nt	nt	-41.9*	2.9
CC(=O)Nc1ccc(Nc2nc(C)c([N+](=O)[O-])c(N(C)c3ccccc3)n2)cc1	-5.4%	5.9	0.5%	-0.4%	-31.8*	-11.3
SMILES	USP2a block	D1 agonist	GALK inh	Eya2 inh	D1 antagonist	D1 potentiator
CCN(c1ccccc1)S(=O)(=O)c1ccc(NC(=O)c2cc(=O)c3cc(C)c(C)cc3o2)cc1	nt	-0.3	nt	nt	-2.7	-0.8
Cc1ccc(CNC(=O)CCS(=O)(=O)c2ccc3c(c2)NC(=O)CO3)cc1	3.8%	-0.5	-1.5%	-10.5%	8.9	-7.5
O=C(Nc1ccccc1N1CCCC1)c1ccc(Cl)cc1Cl	-2.8%	3.5	7.1%	2.4%	-33.4*	-3.2
COCCC1CCCCN1C(=O)c1cc(COc2ccc(-n3cncn3)cc2)on1 (configuration not stated)	-2.7%	17.5	8.3%	12.5%	-63.7*	-8.9
Cc1cccc(CNC(=O)CN2C(=O)CSc3c2c(C)nn3-c2ccccc2)c1	nt	1.3	nt	nt	7.6	-3.9
COc1cccc(NC(=O)CN(C)C(=O)/C=C/c2ccc3ccccc3n2)c1	-1.0%	-1.3	nt	8.8%	-46.0*	3.3
CN(c1ccccc1)S(=O)(=O)c1ccc(C(=O)Nc2nnc(-c3ccco3)o2)cc1	-0.6%	3.5	-1.7%	-7.3%	-32.3*	-2.3
O=C(Nc1ccc(Cl)cn1)c1ccc(Oc2ccccc2)cc1	-0.9%	11.7	-1.8%	5.1%	-11.3	-0.9
Cc1cc(-c2nnc(-c3cc4ccccc4oc3=O)o2)c(C)n1-c1ccccc1	1.7%	2.7	-0.9%	14.6%	-42.6*	-0.7
CC(=O)Nc1cccc(NC(=O)c2cc3ccccc3o2)c1	-0.4%	3.4	2.2%	28.6%[15.4 µM]	-8.6	-3.2
Cc1cc(NC(=O)CSc2nc3ccccc3n2CC(=O)N2CCC(C)CC2)no1	-0.4%	-0.5	0.4%	-4.5%	-9.9	0.5
CCc1ccc(N(C(=O)c2csnn2)C(C(=O)NC(C)(C)CC)c2ccccn2)cc1 (configuration not stated)	-0.5%	1.5	0.4%	3.6%	-66.3*	-5.0
COc1ccc(NC(=O)Cn2c(=O)n(CCCCCC(=O)NCc3ccc4c(c3)OCO4)c(=O)c3sccc32)cc1Cl	nt	2.5	nt	nt	-6.6	0.6
COc1ccccc1NC(=O)CSc1nc2ccccc2c(=O)n1C	-2.4%	17.1	4.7%	10.3%	-33.7*	40.5*
Cc1ccc(CNC(=O)CSc2nc(=O)[nH]c3c2CCCC3)cc1	nt	0.3	nt	nt	nt	-2.2
COc1cccc(NC(=O)CCC(=O)Nc2cccc(OC)c2)c1	0.4%	4.9	1.8%	1.6%	-31.5*	-0.8
CN1CCN(CCCNC(=O)c2nnc(Cc3c(F)cccc3Cl)o2)CC1	1.1%	0.5	-0.7%	-14.5%	47.4	-1.9
O=C(Nc1nc(-c2ccc(-c3ccccc3)cc2)cs1)c1cc([N+](=O)[O-])ccc1N1CCOCC1	1.7%	-0.2	9.9%	-2.0%	-36.2*	-7.5
O=c1c2cn[nH]c2[nH]c(=S)n1-c1ccccc1F	0.5%	0.6	0.4%	2.7%	14.4	-0.9
CCOC(=O)c1c(NC(=O)CC)sc2c1CCN(Cc1ccccc1)C2	1.3%	17.0	nt	3.5%	0.6	-13.8
Cc1cccc(-n2c(=O)c3ccccc3n(Cc3ccccc3)c2=O)c1	nt	-1.4	nt	nt	3.2	0.5
Cc1ccc(-c2cc(C(=O)NCCc3ccccc3)c3ccccc3n2)cc1C	nt	1.9	nt	nt	-30.8*	-2.1
